{"source": "paper PMC7826789", "about": "(International Journal of Molecular Sciences, 2021);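 also: KINOMEscan scanMAX binding as percent activity remaining versus control; lower means stronger binding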", "details_in_all_cases": "Compound Concentration (nM):1000", "key": {"MRCKA": {"tested_on": "T1, MRCKA", "T1 construct": "gene CDC42BPA"}, "MRCKB": {"tested_on": "T2, MRCKB", "T2 construct": "gene CDC42BPB"}, "MST1R": {"tested_on": "MST1R"}, "MST1": {"tested_on": "T3, MST1", "T3 construct": "gene STK4"}, "MST2": {"tested_on": "T4, MST2", "T4 construct": "gene STK3"}, "MST3": {"tested_on": "T5, MST3", "T5 construct": "gene STK24"}, "MST4": {"tested_on": "MST4"}, "MTOR": {"tested_on": "MTOR"}, "MUSK": {"tested_on": "MUSK"}, "MYLK2": {"tested_on": "MYLK2"}}, "data": [{"smiles": "COc1ccc2[nH]c3c4[nH]c5ccc(OC)cc5c4c4c(c3c2c1)C(=O)NC4=O", "note": "[GW296115X]", "values": [{"measurement": "Percent Control", "setting": "MRCKA", "value": 76, "unit": "%"}, {"measurement": "Percent Control", "setting": "MRCKB", "value": 89, "unit": "%"}, {"measurement": "Percent Control", "setting": "MST1R", "value": 93, "unit": "%"}, {"measurement": "Percent Control", "setting": "MST1", "value": 100, "unit": "%"}, {"measurement": "Percent Control", "setting": "MST2", "value": 82, "unit": "%"}, {"measurement": "Percent Control", "setting": "MST3", "value": 76, "unit": "%"}, {"measurement": "Percent Control", "setting": "MST4", "value": 85, "unit": "%"}, {"measurement": "Percent Control", "setting": "MTOR", "value": 100, "unit": "%"}, {"measurement": "Percent Control", "setting": "MUSK", "value": 83, "unit": "%"}, {"measurement": "Percent Control", "setting": "MYLK2", "value": 82, "unit": "%"}]}, {"smiles": "CCn1c(-c2nonc2N)nc2c(C#CC(C)(C)O)nc(OCCNC)cc21.Cl", "note": "[GSK949675]", "values": [{"measurement": "Percent Control", "setting": "MRCKA", "value": 100, "unit": "%"}, {"measurement": "Percent Control", "setting": "MRCKB", "value": 100, "unit": "%"}, {"measurement": "Percent Control", "setting": "MST1R", "value": 100, "unit": "%"}, {"measurement": "Percent Control", "setting": "MST1", "value": 100, "unit": "%"}, {"measurement": "Percent Control", "setting": "MST2", "value": 100, "unit": "%"}, {"measurement": "Percent Control", "setting": "MST3", "value": 100, "unit": "%"}, {"measurement": "Percent Control", "setting": "MST4", "value": 100, "unit": "%"}, {"measurement": "Percent Control", "setting": "MTOR", "value": 85, "unit": "%"}, {"measurement": "Percent Control", "setting": "MUSK", "value": 100, "unit": "%"}, {"measurement": "Percent Control", "setting": "MYLK2", "value": 98, "unit": "%"}]}, {"smiles": "COc1ccc(COc2ccc(Cc3cnc(N)nc3N)cc2OC)cc1", "note": "[GW632580X]", "values": [{"measurement": "Percent Control", "setting": "MRCKA", "value": 100, "unit": "%"}, {"measurement": "Percent Control", "setting": "MRCKB", "value": 100, "unit": "%"}, {"measurement": "Percent Control", "setting": "MST1R", "value": 100, "unit": "%"}, {"measurement": "Percent Control", "setting": "MST1", "value": 85, "unit": "%"}, {"measurement": "Percent Control", "setting": "MST2", "value": 73, "unit": "%"}, {"measurement": "Percent Control", "setting": "MST3", "value": 97, "unit": "%"}, {"measurement": "Percent Control", "setting": "MST4", "value": 90, "unit": "%"}, {"measurement": "Percent Control", "setting": "MTOR", "value": 96, "unit": "%"}, {"measurement": "Percent Control", "setting": "MUSK", "value": 100, "unit": "%"}, {"measurement": "Percent Control", "setting": "MYLK2", "value": 100, "unit": "%"}]}, {"smiles": "COc1cc(C=NNc2ncnc3c2cnn3-c2ccccc2)ccc1O", "note": "[GW513184X]", "values": [{"measurement": "Percent Control", "setting": "MRCKA", "value": 100, "unit": "%"}, {"measurement": "Percent Control", "setting": "MRCKB", "value": 100, "unit": "%"}, {"measurement": "Percent Control", "setting": "MST1R", "value": 29, "unit": "%"}, {"measurement": "Percent Control", "setting": "MST1", "value": 100, "unit": "%"}, {"measurement": "Percent Control", "setting": "MST2", "value": 94, "unit": "%"}, {"measurement": "Percent Control", "setting": "MST3", "value": 100, "unit": "%"}, {"measurement": "Percent Control", "setting": "MST4", "value": 58, "unit": "%"}, {"measurement": "Percent Control", "setting": "MTOR", "value": 93, "unit": "%"}, {"measurement": "Percent Control", "setting": "MUSK", "value": 100, "unit": "%"}, {"measurement": "Percent Control", "setting": "MYLK2", "value": 43, "unit": "%"}]}, {"smiles": "COc1ccccc1-c1cc(/C=C2\\C(=O)Nc3ncc(Br)cc32)cc(Br)c1O", "note": "[GW442130X]", "values": [{"measurement": "Percent Control", "setting": "MRCKA", "value": 100, "unit": "%"}, {"measurement": "Percent Control", "setting": "MRCKB", "value": 100, "unit": "%"}, {"measurement": "Percent Control", "setting": "MST1R", "value": 100, "unit": "%"}, {"measurement": "Percent Control", "setting": "MST1", "value": 100, "unit": "%"}, {"measurement": "Percent Control", "setting": "MST2", "value": 95, "unit": "%"}, {"measurement": "Percent Control", "setting": "MST3", "value": 100, "unit": "%"}, {"measurement": "Percent Control", "setting": "MST4", "value": 100, "unit": "%"}, {"measurement": "Percent Control", "setting": "MTOR", "value": 77, "unit": "%"}, {"measurement": "Percent Control", "setting": "MUSK", "value": 100, "unit": "%"}, {"measurement": "Percent Control", "setting": "MYLK2", "value": 97, "unit": "%"}]}, {"smiles": "Cl.O=C(Nc1ccc(Oc2ccc3[nH]c(NC(=O)c4ccco4)nc3c2)cc1)Nc1cc(C(F)(F)F)ccc1F", "note": "[GW683134A]", "values": [{"measurement": "Percent Control", "setting": "MRCKA", "value": 94, "unit": "%"}, {"measurement": "Percent Control", "setting": "MRCKB", "value": 89, "unit": "%"}, {"measurement": "Percent Control", "setting": "MST1R", "value": 100, "unit": "%"}, {"measurement": "Percent Control", "setting": "MST1", "value": 100, "unit": "%"}, {"measurement": "Percent Control", "setting": "MST2", "value": 100, "unit": "%"}, {"measurement": "Percent Control", "setting": "MST3", "value": 100, "unit": "%"}, {"measurement": "Percent Control", "setting": "MST4", "value": 87, "unit": "%"}, {"measurement": "Percent Control", "setting": "MTOR", "value": 100, "unit": "%"}, {"measurement": "Percent Control", "setting": "MUSK", "value": 5.6, "unit": "%"}, {"measurement": "Percent Control", "setting": "MYLK2", "value": 38, "unit": "%"}]}, {"smiles": "COc1cc2ncn(-c3cc(O[C@H](C)c4ccccc4Cl)c(C(N)=O)s3)c2cc1OC", "note": "[GSK237701A]", "values": [{"measurement": "Percent Control", "setting": "MRCKA", "value": 89, "unit": "%"}, {"measurement": "Percent Control", "setting": "MRCKB", "value": 96, "unit": "%"}, {"measurement": "Percent Control", "setting": "MST1R", "value": 94, "unit": "%"}, {"measurement": "Percent Control", "setting": "MST1", "value": 43, "unit": "%"}, {"measurement": "Percent Control", "setting": "MST2", "value": 0, "unit": "%"}, {"measurement": "Percent Control", "setting": "MST3", "value": 93, "unit": "%"}, {"measurement": "Percent Control", "setting": "MST4", "value": 91, "unit": "%"}, {"measurement": "Percent Control", "setting": "MTOR", "value": 100, "unit": "%"}, {"measurement": "Percent Control", "setting": "MUSK", "value": 89, "unit": "%"}, {"measurement": "Percent Control", "setting": "MYLK2", "value": 45, "unit": "%"}]}, {"smiles": "Cc1cc(O)cc(C)c1/C=C/c1cncc(C(N)=O)c1", "note": "[GW435821X]", "values": [{"measurement": "Percent Control", "setting": "MRCKA", "value": 100, "unit": "%"}, {"measurement": "Percent Control", "setting": "MRCKB", "value": 100, "unit": "%"}, {"measurement": "Percent Control", "setting": "MST1R", "value": 100, "unit": "%"}, {"measurement": "Percent Control", "setting": "MST1", "value": 100, "unit": "%"}, {"measurement": "Percent Control", "setting": "MST2", "value": 100, "unit": "%"}, {"measurement": "Percent Control", "setting": "MST3", "value": 100, "unit": "%"}, {"measurement": "Percent Control", "setting": "MST4", "value": 69, "unit": "%"}, {"measurement": "Percent Control", "setting": "MTOR", "value": 100, "unit": "%"}, {"measurement": "Percent Control", "setting": "MUSK", "value": 100, "unit": "%"}, {"measurement": "Percent Control", "setting": "MYLK2", "value": 100, "unit": "%"}]}, {"smiles": "CC(C)COC(=O)c1ccc2c(c1)/C(=C/Nc1ccc(S(N)(=O)=O)cc1)C(=O)N2", "note": "[GW416981X]", "values": [{"measurement": "Percent Control", "setting": "MRCKA", "value": 100, "unit": "%"}, {"measurement": "Percent Control", "setting": "MRCKB", "value": 100, "unit": "%"}, {"measurement": "Percent Control", "setting": "MST1R", "value": 100, "unit": "%"}, {"measurement": "Percent Control", "setting": "MST1", "value": 100, "unit": "%"}, {"measurement": "Percent Control", "setting": "MST2", "value": 1.1, "unit": "%"}, {"measurement": "Percent Control", "setting": "MST3", "value": 98, "unit": "%"}, {"measurement": "Percent Control", "setting": "MST4", "value": 31, "unit": "%"}, {"measurement": "Percent Control", "setting": "MTOR", "value": 100, "unit": "%"}, {"measurement": "Percent Control", "setting": "MUSK", "value": 100, "unit": "%"}, {"measurement": "Percent Control", "setting": "MYLK2", "value": 100, "unit": "%"}]}, {"smiles": "COc1cc(C)c(N(C)C(=O)CN(C)C)cc1Nc1nc(Nc2cccc(F)c2C(N)=O)c2cc[nH]c2n1", "note": "[GSK2219385]", "values": [{"measurement": "Percent Control", "setting": "MRCKA", "value": 100, "unit": "%"}, {"measurement": "Percent Control", "setting": "MRCKB", "value": 94, "unit": "%"}, {"measurement": "Percent Control", "setting": "MST1R", "value": 100, "unit": "%"}, {"measurement": "Percent Control", "setting": "MST1", "value": 100, "unit": "%"}, {"measurement": "Percent Control", "setting": "MST2", "value": 85, "unit": "%"}, {"measurement": "Percent Control", "setting": "MST3", "value": 93, "unit": "%"}, {"measurement": "Percent Control", "setting": "MST4", "value": 100, "unit": "%"}, {"measurement": "Percent Control", "setting": "MTOR", "value": 100, "unit": "%"}, {"measurement": "Percent Control", "setting": "MUSK", "value": 84, "unit": "%"}, {"measurement": "Percent Control", "setting": "MYLK2", "value": 100, "unit": "%"}]}]}
